The record followed here is PubChem BioAssay (Tox21).

Results filed as inconclusive are left out. The source made the active and inactive calls. Calls follow the shape of the dose curve; as a rule, active = well fitted curve in the direction sought with a large enough effect in the repeat runs; inconclusive = weak or mixed curves; inactive = no such curve, though single readings can be large; an effect the other way counts as inactive or inconclusive.
% is scaled to controls: 0 for no effect and ±100 for the full control effect; potency is read from the fitted curve at half-maximal effect.

Chain of Luciferin 4-monooxygenase (Photinus pyralis) (P08659 whole entry, looked up): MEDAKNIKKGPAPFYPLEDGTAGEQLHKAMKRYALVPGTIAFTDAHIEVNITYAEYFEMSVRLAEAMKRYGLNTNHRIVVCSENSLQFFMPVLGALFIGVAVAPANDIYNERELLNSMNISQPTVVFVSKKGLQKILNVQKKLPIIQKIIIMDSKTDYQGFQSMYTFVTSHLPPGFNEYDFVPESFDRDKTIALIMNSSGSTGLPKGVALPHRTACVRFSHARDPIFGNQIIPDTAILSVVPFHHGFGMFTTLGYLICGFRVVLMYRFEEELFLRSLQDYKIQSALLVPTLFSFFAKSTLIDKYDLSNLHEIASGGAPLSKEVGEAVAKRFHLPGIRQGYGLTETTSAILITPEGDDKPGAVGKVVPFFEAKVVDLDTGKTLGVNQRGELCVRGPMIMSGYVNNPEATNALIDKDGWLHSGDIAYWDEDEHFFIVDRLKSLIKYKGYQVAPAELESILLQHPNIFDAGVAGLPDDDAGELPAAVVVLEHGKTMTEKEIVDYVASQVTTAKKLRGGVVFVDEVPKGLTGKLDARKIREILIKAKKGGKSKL

One assay addresses Luciferin 4-monooxygenase (Photinus pyralis) (UniProt P08659). Kind of assay: qHTS assay to identify small molecule inhibitors of firefly luciferase (AID 1224835). Also: nearly all actives have a fitted effect of over 25% in size. Particulars: purified P. pyralis luciferase, luminescence inhibition; series mostly up to 115 µM; activity change, negative = inhibition: at the top concentration. In short, it runs like this: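 Inhibition of purified Photinus luciferase is measured by luminescence. Substrate levels (D-luciferin, ATP) sit at their KM values. Each compound is tested in a concentration series.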
As for `CCCCCCOC(=O)CCC`, the “activity change, negative = inhibition” value was 4.02% (inactive).

For `C=CC(=O)OCC(C)OCC(C)OCC(C)OC(=O)C=C` (stereo not given), the “activity change, negative = inhibition” value is 2.31% (inactive).

As to `N=C(N=C(N)N)N1CCOCC1`, the “activity change, negative = inhibition” value was -5.19% [at 52.9 µM] (inactive). Take `Cc1ccc(O)c([C@H](CCN(C(C)C)C(C)C)c2ccccc2)c1`: the “activity change, negative = inhibition” value is 6.53% [at 52.9 µM] (inactive).

For the compound `C1CCC2OC2C1` (stereo not given), the “activity change, negative = inhibition” value is 0.498% (inactive). Turning to `CCOC(=O)CC(=O)c1cc(F)c(Cl)nc1Cl`, the Potency is 40.9 µM (active). For `CC(C)CCCC(C)CCO` (stereo not given), the “activity change, negative = inhibition” value was 0.738% (inactive). As to `Cc1cc(C)c(S(=O)(=O)O)cc1N=Nc1cc(S(=O)(=O)O)c2ccccc2c1O`, the Potency is 1.42 µM (active). Turning to `Oc1ccc2c(c1)OCO2`, the “activity change, negative = inhibition” value is -4.22% (inactive). Still for that read-out and setting: then `CCN(CC)CCOC(=O)C1(c2ccccc2)CCCC1`, with 5.34% [at 52.9 µM] (inactive). Regarding `O=C1CCCCCO1`, the “activity change, negative = inhibition” value is -0.879% (inactive). For the compound `CC(C)CCCCCCOC(=O)c1ccc(C(=O)OCCCCCCC(C)C)c(C(=O)OCCCCCCC(C)C)c1`, the “activity change, negative = inhibition” value is 3.36% (inactive). On to `CC(C)(C)c1ccc(OCC2CO2)cc1` (stereo not given), for which the Potency is 32.4 µM (active). In the case of `COC(Cc1ccccc1)OC`, the “activity change, negative = inhibition” value is -0.655% (inactive). Same read-out and setting: then `CC(Cc1cccc(C(F)(F)F)c1)NCCOC(=O)c1ccccc1` (stereo not given), with 0.523% [at 52.9 µM] (inactive). Take `N#CCc1cccc(C(F)(F)F)c1`: the “activity change, negative = inhibition” value is 1.07% (inactive).

For the compound `SC1CCCC1`, the “activity change, negative = inhibition” value was 0.532% (inactive). For the compound `Cc1cc(NC(=O)C(=O)O)cc(C)c1Oc1ccc(O)c2c1CCC2`, the Potency was 35.6 µM (active). With `O=C(NS(=O)(=O)/C=C/c1cccs1)c1ccc(F)cc1Br`, the “activity change, negative = inhibition” value is -0.23% (inactive). For the compound `CC(=O)CC(=O)c1ccccc1`, the “activity change, negative = inhibition” value was -0.332% (inactive). Still for that read-out and setting: for `COc1ccc([C@@H]2Sc3ccccc3N(CCN(C)C)C(=O)[C@@H]2OC(C)=O)cc1` the value was -0.819% [at 52.9 µM] (inactive). On the same count and under the same terms, for `CCOC(=O)C1=C(C)NC(C)=C(C(=O)OC)C1c1cccc([N+](=O)[O-])c1` (stereo not given) the value was -3.71% [at 52.9 µM] (inactive); for `CCCCOC(O)CC` (stereo not given), 1.11% (inactive); for `CCCCCCCCC(CO)CCCCCC` (stereo not given), 6.72% (inactive).

Take `C1=Cc2ccccc2C1`: the “activity change, negative = inhibition” value was -4.29% (inactive). On to `CCCCCCCCCCCCCCCBr`, for which the “activity change, negative = inhibition” value is 0.174% [at 52.9 µM] (inactive). With `COc1ccc2[nH]c(S(=O)Cc3ncc(C)c(OC)c3C)nc2n1` (stereo not given), the “activity change, negative = inhibition” value was 1.35% [at 52.9 µM] (inactive).

Consider `N#Cc1c(F)cccc1F`, for which the “activity change, negative = inhibition” value is 0.531% (inactive). In the case of `C#CCOC(=O)[C@@H](C)Oc1ccc(Oc2ncc(Cl)cc2F)cc1`, the “activity change, negative = inhibition” value was -2.69% (inactive). For `COCCCCCCCCOCCC[Si](C)(O[Si](C)(C)C)O[Si](C)(C)C`, the “activity change, negative = inhibition” value is -0.396% (inactive). On to `CN(C)CCCNCCCN`, for which the “activity change, negative = inhibition” value was 2.43% (inactive).

As for `COc1cc(C(C)(C)C)c(O)c(C(C)(C)C)c1`, the “activity change, negative = inhibition” value was 2.38% (inactive). In the case of `NCc1ccccc1`, the “activity change, negative = inhibition” value was 1.25% (inactive).

System in the next assay: not listed separately
As to the kind of experiment: qHTS assay to identify small molecule agonists of the constitutive androstane receptor (CAR) signaling pathway - cell viability counter screen (AID 1224836). Also: nearly all actives have a fitted effect of over 45% in size. The note with it: HepG2-CYP2B6-hCAR viability, CellTiter-Fluor, 23 h, PK11195 added to every well; series mostly up to 92.4 µM; viability change, negative = cytotoxic: at the top concentration. In short, it runs like this: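 Multiplexed viability check: HepG2-CYP2B6-hCAR cells, 15-point compound dosing, 0.75 uM PK11195 final, 23 h at 37 C, CellTiter-Fluor fluorescence.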
As for `CCCCCCOC(=O)CCC`, the “viability change, negative = cytotoxic” value is 1.04% (inactive). Consider `C=CC(=O)OCC(C)OCC(C)OCC(C)OC(=O)C=C` (stereo not given), for which the “viability change, negative = cytotoxic” value is -11.5% (inactive). For `N=C(N=C(N)N)N1CCOCC1`, the “viability change, negative = cytotoxic” value is 8.35% [at 42.5 µM] (inactive). The same measure, in the same setting: then `Cc1ccc(O)c([C@H](CCN(C(C)C)C(C)C)c2ccccc2)c1`, with -14.1% [at 42.5 µM] (inactive); and `C1CCC2OC2C1` (stereo not given), with -0.515% (inactive). As to `Cn1sccc1=O`, the Potency entry is “inactive”. With `CCOC(=O)CC(=O)c1cc(F)c(Cl)nc1Cl`, the “viability change, negative = cytotoxic” value was -8.42% (inactive). As for `Cc1cc(C)c(S(=O)(=O)O)cc1N=Nc1cc(S(=O)(=O)O)c2ccccc2c1O`, the Potency was 61.1 µM (active). Turning to `O=C1CCCCCO1`, the “viability change, negative = cytotoxic” value is -1.14% (inactive).

Take `CC(C)CCCCCCOC(=O)c1ccc(C(=O)OCCCCCCC(C)C)c(C(=O)OCCCCCCC(C)C)c1`: the “viability change, negative = cytotoxic” value is 7.77% (inactive). For `CC(C)(C)c1ccc(OCC2CO2)cc1` (stereo not given), the “viability change, negative = cytotoxic” value was 3.37% (inactive). With `COC(Cc1ccccc1)OC`, the “viability change, negative = cytotoxic” value was -0.214% (inactive). Turning to `O=C(c1ccccc1)c1ccc2n1CCC2C(=O)O` (stereo not given), the “viability change, negative = cytotoxic” value was 9.1% [at 42.5 µM] (inactive). In the case of `CC(Cc1cccc(C(F)(F)F)c1)NCCOC(=O)c1ccccc1` (stereo not given), the “viability change, negative = cytotoxic” value is -7.79% [at 42.5 µM] (inactive). As to `N#CCc1cccc(C(F)(F)F)c1`, the “viability change, negative = cytotoxic” value is 0.0727% (inactive). Still for that read-out and setting: then `SC1CCCC1`, with 0.866% (inactive); and `O=C(NS(=O)(=O)/C=C/c1cccs1)c1ccc(F)cc1Br`, with 7.77% (inactive); and `COc1ccc([C@@H]2Sc3ccccc3N(CCN(C)C)C(=O)[C@@H]2OC(C)=O)cc1`, with 0.469% [at 42.5 µM] (inactive).

For `CCOC(=O)C1=C(C)NC(C)=C(C(=O)OC)C1c1cccc([N+](=O)[O-])c1` (stereo not given), the “viability change, negative = cytotoxic” value is -15% [at 42.5 µM] (inactive).

Turning to `N#Cc1cc2ccccc2c2ccccc12`, the “viability change, negative = cytotoxic” value was 0.182% (inactive). Consider `CC(C)c1ccccc1C(C)C`, for which the “viability change, negative = cytotoxic” value was 0.286% (inactive). For `CCCCCCCCC(CO)CCCCCC` (stereo not given), the “viability change, negative = cytotoxic” value was 1.53% (inactive). In the case of `C1=Cc2ccccc2C1`, the “viability change, negative = cytotoxic” value was 0.309% (inactive). On to `CCCCCCCCCCCCCCCBr`, for which the “viability change, negative = cytotoxic” value is -9.09% [at 42.5 µM] (inactive). For the compound `N#Cc1c(F)cccc1F`, the “viability change, negative = cytotoxic” value is 3.28% (inactive). Turning to `CN(C)CCCNCCCN`, the “viability change, negative = cytotoxic” value is -2.25% (inactive). For `COc1cc(C(C)(C)C)c(O)c(C(C)(C)C)c1`, the “viability change, negative = cytotoxic” value was 3.26% (inactive).
